# Assay results published in the supplement of paper PMC8728848.
# Many of the other results were omitted from the sample, so the strongest signals are more common in it than they were.
# B1: Vd7LysM (Verticillium dahliae) (protein)
# chain: RRGPEPKYPPAAGTSSYCSYWVDYEGDKSCSRVLEDNVVVLKDFARWNPTVGADCSGIKAGNSYCVEAFGEPEPIEVTTTTRAATTTTQPTATTTTFANGIATPQPTQSGMVTNCNKFHWIAEGVSCSQVISFQKITLADFVKWNPSVKSDCSGMWAGVNVCVGVVGSSTDTAKPTTTAPSNGVVTPQPTQPSMVTNCNKFHWIAKGVTCQQVISYQKISLADFVKWNPSVLSDCSGMWAEVQVCVGVIGSTPTTLATTTTTAGNGVSTPLPTQPGMVTNCAKFHWVAKGVTCNQIYSFQKITLEQFVSYNPTVKSDCSGMQAEVQVCVGLIAGTTPTTTRPPTTTAPGNGVSTPQPTQPGMVTNCAKFHWVAKGVTCNQIYSFQKITLEQFVSFNPTVKSDCTGMQAEVNVCVGLIGGNPTPTQTGNGIATPTPIQPGMVSNCKKFHWIAQGVTCQQVISFQKITLADFVKWNTGVGSDCRTMWAETNVCVGV
# B2: EfCBM33A (Enterococcus faecalis), Q838S1 (protein)
# chain: MKKSLLTIVLAFSFVLGGAALAPTVSEAHGYVASPGSRAFFGSSAGGNLNTNVGRAQWEPQSIEAPKNTFITGKLASAGVSGFEPLDEQTATRWHKTNITTGPLDITWNLTAQHRTASWDYYITKNGWNPNQPLDIKNFDKIASIDGKQEVPNKVVKQTINIPTDRKGYHVIYAVWGIGDTVNAFYQAIDVNIQ
# Experiments:
# Test in all cases: glycan array binding signal (z-score within array); higher = stronger binding
# Conditions in all cases: glycan notation: IUPAC condensed, linker removed
# GalNAc(b1-6)GalNAc = target: GalNAc(b1-6)GalNAc
# Summary of the method: (§1)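 Columns mapping to the same glycan were averaged after glycan names were converted to IUPAC-condensed notation. The data come from 3228 arrays in the Consortium for Functional Glycomics database, limited to those with an available protein sequence. Binding is reported as a within-array Z-score averaged across arrays of one protein sequence and across linkers.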
# GalNAc6S(b1-4)GlcNAc = target: GalNAc6S(b1-4)GlcNAc
# Summary of the method: as §1
# [1] = target: Glc(a1-4)Glc(a1-4)Glc(a1-4)Glc
# Summary of the method: as §1
# Glc(b1-6)Glc = target: Glc(b1-6)Glc
# Summary of the method: as §1
# [2] = target: GlcNAc(a1-4)Gal(b1-3)GlcNAc
# Summary of the method: as §1
# [3] = target: GlcNAc(a1-4)Gal(b1-4)GlcNAc(b1-3)Gal(b1-4)[Fuc(a1-3)]GlcNAc(b1-3)Gal(b1-4)[Fuc(a1-3)]GlcNAc
# Summary of the method: as §1
# [4] = target: GlcNAc(b1-3)Gal(b1-4)GlcNAc
# Summary of the method: as §1
# [5] = target: GlcNAc(b1-3)Gal(b1-4)GlcNAc(b1-2)Man(a1-3)[GlcNAc(b1-3)Gal(b1-4)GlcNAc(b1-2)Man(a1-6)]Man(b1-4)GlcNAc(b1-4)GlcNAc
# Summary of the method: as §1
# [6] = target: GlcNAc(b1-3)Gal(b1-4)GlcNAc(b1-3)Gal(b1-4)GlcNAc(b1-2)[GlcNAc(b1-3)Gal(b1-4)GlcNAc(b1-3)Gal(b1-4)GlcNAc(b1-6)]Man(a1-6)[GlcNAc(b1-3)Gal(b1-4)GlcNAc(b1-3)Gal(b1-4)GlcNAc(b1-2)Man(a1-3)]Man(b1-4)GlcNAc(b1-4)[Fuc(a1-6)]GlcNAc
# Summary of the method: as §1
# Kdn(a2-3)Gal(b1-3)GalNAc = target: Kdn(a2-3)Gal(b1-3)GalNAc
# Summary of the method: as §1
# [7] = target: Neu5Ac(a2-3)Gal(b1-4)GlcNAc(b1-3)Gal(b1-3)GlcNAc
# Summary of the method: as §1
# [8] = target: Neu5Ac(a2-3)Gal(b1-4)GlcNAc(b1-3)Gal(b1-4)GlcNAc(b1-2)Man(a1-3)[Neu5Ac(a2-3)Gal(b1-4)GlcNAc(b1-3)Gal(b1-4)GlcNAc(b1-2)Man(a1-6)]Man(b1-4)GlcNAc(b1-4)GlcNAc
# Summary of the method: as §1
# [9] = target: Neu5Ac(a2-3)Gal(b1-4)[Fuc(a1-3)]GlcNAc(b1-2)Man
# Summary of the method: as §1
# [10] = target: Neu5Ac(a2-3)Gal(b1-4)[Fuc(a1-3)]GlcNAc(b1-3)Gal(b1-4)GlcNAc
# Summary of the method: as §1
# [11] = target: Neu5Ac(a2-6)Gal(b1-4)GlcNAc(b1-2)Man(a1-3)[Neu5Ac(a2-3)Gal(b1-4)GlcNAc(b1-2)Man(a1-6)]Man(b1-4)GlcNAc(b1-4)GlcNAc
# Summary of the method: as §1
# [12] = target: Neu5Ac(a2-6)Gal(b1-4)GlcNAc6S
# Summary of the method: as §1
# Neu5Ac(a2-8)Neu5Ac = target: Neu5Ac(a2-8)Neu5Ac
# Summary of the method: as §1
# [13] = target: Neu5Ac(a2-8)Neu5Ac(a2-8)Neu5Ac
# Summary of the method: as §1
# [14] = target: Neu5Ac9Ac(a2-6)Gal(b1-4)GlcNAc
# Summary of the method: as §1
# [15] = target: Neu5Gc(a2-3)Gal(b1-4)GlcNAc
# Summary of the method: as §1
# [16] = target: Neu5Gc(a2-3)Gal(b1-4)[Fuc(a1-3)]GlcNAc
# Summary of the method: as §1
# [17] = target: Neu5Gc(a2-8)Neu5Ac(a2-3)Gal(b1-4)GlcNAc
# Summary of the method: as §1
# [18] = target: Fuc(a1-2)Gal(b1-3)GalNAc(a1-3)[Fuc(a1-2)]Gal(b1-4)GlcNAc
# Summary of the method: as §1
# [19] = target: Fuc(a1-2)Gal(b1-3)GlcNAc(b1-3)[Gal(b1-4)GlcNAc(b1-6)]Gal(b1-4)Glc
# Summary of the method: as §1
# [20] = target: Fuc(a1-2)Gal(b1-3)[Fuc(a1-4)]GlcNAc(b1-2)Man(a1-3)[Fuc(a1-2)Gal(b1-3)[Fuc(a1-4)]GlcNAc(b1-2)Man(a1-3)]Man(b1-4)GlcNAc(b1-4)GlcNAc
# Summary of the method: as §1
# Fuc(a1-2)Gal(b1-4)Glc = target: Fuc(a1-2)Gal(b1-4)Glc
# Summary of the method: as §1
# [21] = target: Fuc(a1-2)Gal(b1-4)GlcNAc(b1-6)GalNAc
# Summary of the method: as §1
# [22] = target: Fuc(a1-2)Gal(b1-4)[Fuc(a1-3)]GlcNAc
# Summary of the method: as §1
# [23] = target: Fuc(a1-2)Gal3S(b1-4)GlcNAc
# Summary of the method: as §1
# [24] = target: Fuc(a1-2)[GalNAc(a1-3)]Gal(b1-4)GlcNAc(b1-2)Man(a1-3)[Fuc(a1-2)[GalNAc(a1-3)]Gal(b1-4)GlcNAc(b1-2)Man(a1-6)]Man(b1-4)GlcNAc(b1-4)[Fuc(a1-6)]GlcNAc
# Summary of the method: as §1
# [25] = target: Fuc(a1-2)[GalNAc(a1-3)]Gal(b1-4)GlcNAc(b1-3)Gal(b1-4)GlcNAc
# Summary of the method: as §1
# [26] = target: Fuc(a1-2)[GalNAc(a1-3)]Gal(b1-4)[Fuc(a1-3)]GlcNAc
# Summary of the method: as §1
# [27] = target: Fuc(a1-3)[Gal(b1-4)]GlcNAc(b1-3)Gal(b1-4)[Fuc(a1-3)]GlcNAc
# Summary of the method: as §1
# [28] = target: Fuc(a1-3)[Gal(b1-4)]GlcNAc6S
# Summary of the method: as §1
# [29] = target: Gal(a1-3)Gal(b1-3)GlcNAc(b1-2)Man
# Summary of the method: as §1
# [30] = target: Gal(b1-3)GlcNAc(a1-3)Gal(b1-4)GlcNAc
# Summary of the method: as §1
# [31] = target: Gal(b1-3)GlcNAc(b1-3)Gal(b1-4)GlcNAc
# Summary of the method: as §1
# [32] = target: Gal(b1-4)GlcNAc(b1-3)Gal(b1-3)GlcNAc
# Summary of the method: as §1
# [33] = target: Gal(b1-4)GlcNAc(b1-3)Gal(b1-4)GlcNAc(b1-3)Gal(b1-4)GlcNAc(b1-3)Gal(b1-4)GlcNAc(b1-3)Gal(b1-4)GlcNAc(b1-2)Man(a1-3)[Gal(b1-4)GlcNAc(b1-3)Gal(b1-4)GlcNAc(b1-3)Gal(b1-4)GlcNAc(b1-3)Gal(b1-4)GlcNAc(b1-3)Gal(b1-4)GlcNAc(b1-2)Man(a1-6)]Man(b1-4)GlcNAc(b1-4)[Fuc(a1-6)]GlcNAc
# Summary of the method: as §1
# [34] = target: Gal(b1-4)GlcNAc(b1-3)Gal(b1-4)[Fuc(a1-3)]GlcNAc(b1-3)Gal(b1-4)[Fuc(a1-3)]GlcNAc
# Summary of the method: as §1
# [35] = target: Gal3S(b1-3)[Fuc(a1-4)]GlcNAc
# Summary of the method: as §1
# Gal4S(b1-4)GlcNAc = target: Gal4S(b1-4)GlcNAc
# Summary of the method: as §1
# Gal6S(b1-4)GlcNAc = target: Gal6S(b1-4)GlcNAc
# Summary of the method: as §1
# [36] = target: GalNAc(a1-3)GalNAc(b1-3)Gal(a1-4)Gal(b1-4)GlcNAc
# Summary of the method: as §1
# GalNAc(b1-4)GlcNAc = target: GalNAc(b1-4)GlcNAc
# Summary of the method: as §1
# [37] = target: GalNAc(b1-4)GlcNAc(b1-2)Man(a1-3)[GalNAc(b1-4)GlcNAc(b1-2)Man(a1-6)]Man(b1-4)GlcNAc(b1-4)GlcNAc
# Summary of the method: as §1
# GalNAc3S(b1-4)GlcNAc3S = target: GalNAc3S(b1-4)GlcNAc3S
# Summary of the method: as §1
# Glc(a1-6)Glc(a1-6)Glc = target: Glc(a1-6)Glc(a1-6)Glc
# Summary of the method: as §1
# [38] = target: GlcNAc(b1-2)Gal(b1-3)GalNAc
# Summary of the method: as §1
# [39] = target: GlcNAc(b1-2)[GlcNAc(b1-4)]Man(a1-3)[GlcNAc(b1-2)Man(a1-6)]Man(b1-4)GlcNAc(b1-4)GlcNAc
# Summary of the method: as §1
# [40] = target: GlcNAc(b1-3)Gal(b1-4)GlcNAc(b1-3)Gal(b1-4)GlcNAc(b1-3)Gal(b1-4)GlcNAc(b1-3)Gal(b1-4)GlcNAc(b1-2)Man(a1-3)[GlcNAc(b1-3)Gal(b1-4)GlcNAc(b1-3)Gal(b1-4)GlcNAc(b1-3)Gal(b1-4)GlcNAc(b1-3)Gal(b1-4)GlcNAc(b1-2)Man(a1-6)]Man(b1-4)GlcNAc(b1-4)[Fuc(a1-6)]GlcNAc
# Summary of the method: as §1
# [41] = target: GlcNAc(b1-3)Gal(b1-4)GlcNAc(b1-3)Gal(b1-4)GlcNAc(b1-3)GalNAc
# Summary of the method: as §1
binder,measurement,setting,value
B1,glycan array binding signal (z-score),GalNAc(b1-6)GalNAc,0.192
same,glycan array binding signal (z-score),GalNAc6S(b1-4)GlcNAc,0.22
same,glycan array binding signal (z-score),[1],0.035
same,glycan array binding signal (z-score),Glc(b1-6)Glc,-1.06
same,glycan array binding signal (z-score),[2],-0.658
same,glycan array binding signal (z-score),[3],1.23
same,glycan array binding signal (z-score),[4],0.117
same,glycan array binding signal (z-score),[5],2.67
same,glycan array binding signal (z-score),[6],2.72
same,glycan array binding signal (z-score),Kdn(a2-3)Gal(b1-3)GalNAc,3.09
same,glycan array binding signal (z-score),[7],1.03
same,glycan array binding signal (z-score),[8],2.5
same,glycan array binding signal (z-score),[9],-0.307
same,glycan array binding signal (z-score),[10],0.427
same,glycan array binding signal (z-score),[11],0.213
same,glycan array binding signal (z-score),[12],0.8
same,glycan array binding signal (z-score),Neu5Ac(a2-8)Neu5Ac,-0.418
same,glycan array binding signal (z-score),[13],-0.119
same,glycan array binding signal (z-score),[14],2.97
same,glycan array binding signal (z-score),[15],0.306
same,glycan array binding signal (z-score),[16],0.377
same,glycan array binding signal (z-score),[17],-0.354
B2,glycan array binding signal (z-score),[18],-0.436
same,glycan array binding signal (z-score),[19],-0.026
same,glycan array binding signal (z-score),[20],0.371
same,glycan array binding signal (z-score),Fuc(a1-2)Gal(b1-4)Glc,0.342
same,glycan array binding signal (z-score),[21],1.05
same,glycan array binding signal (z-score),[22],0.633
same,glycan array binding signal (z-score),[23],0.017
same,glycan array binding signal (z-score),[24],-0.321
same,glycan array binding signal (z-score),[25],0.048
same,glycan array binding signal (z-score),[26],-1.09
same,glycan array binding signal (z-score),[27],0.008
same,glycan array binding signal (z-score),[28],0.882
same,glycan array binding signal (z-score),[29],1.41
same,glycan array binding signal (z-score),[30],0.358
same,glycan array binding signal (z-score),[31],2.06
same,glycan array binding signal (z-score),[32],-0.608
same,glycan array binding signal (z-score),[33],8.45
same,glycan array binding signal (z-score),[34],0.067
same,glycan array binding signal (z-score),[35],2.81
same,glycan array binding signal (z-score),Gal4S(b1-4)GlcNAc,-1.18
same,glycan array binding signal (z-score),Gal6S(b1-4)GlcNAc,0.105
same,glycan array binding signal (z-score),[36],-0.606
same,glycan array binding signal (z-score),GalNAc(b1-4)GlcNAc,1.05
same,glycan array binding signal (z-score),[37],3.54
same,glycan array binding signal (z-score),GalNAc3S(b1-4)GlcNAc3S,0.074
same,glycan array binding signal (z-score),Glc(a1-6)Glc(a1-6)Glc,0.821
same,glycan array binding signal (z-score),[38],-0.504
same,glycan array binding signal (z-score),[39],0.123
same,glycan array binding signal (z-score),[40],4.24
same,glycan array binding signal (z-score),[41],0.242
